# Data from PubChem BioAssay AID1851 (National Center for Advancing Translational Sciences (NCATS), 2009).
# Hit rate of the full screen: of about 16,000 compounds, about 5,100 (32%) were called active. About 25% were inconclusive and are not listed. The list shows a part of the results. A number with no mark means an inactive call. Calls come from the whole dose curve; as a rule, active = well fitted curve in the direction sought with a large enough effect; inconclusive = small, poorly fitted or top-dose-only effect, or effect the other way; inactive = no such curve, though single readings can be large or run the other way.
# Target: Cytochrome P450 3A4 (Homo sapiens) (UniProt P08684)
# Sequence (P08684 whole entry, looked up): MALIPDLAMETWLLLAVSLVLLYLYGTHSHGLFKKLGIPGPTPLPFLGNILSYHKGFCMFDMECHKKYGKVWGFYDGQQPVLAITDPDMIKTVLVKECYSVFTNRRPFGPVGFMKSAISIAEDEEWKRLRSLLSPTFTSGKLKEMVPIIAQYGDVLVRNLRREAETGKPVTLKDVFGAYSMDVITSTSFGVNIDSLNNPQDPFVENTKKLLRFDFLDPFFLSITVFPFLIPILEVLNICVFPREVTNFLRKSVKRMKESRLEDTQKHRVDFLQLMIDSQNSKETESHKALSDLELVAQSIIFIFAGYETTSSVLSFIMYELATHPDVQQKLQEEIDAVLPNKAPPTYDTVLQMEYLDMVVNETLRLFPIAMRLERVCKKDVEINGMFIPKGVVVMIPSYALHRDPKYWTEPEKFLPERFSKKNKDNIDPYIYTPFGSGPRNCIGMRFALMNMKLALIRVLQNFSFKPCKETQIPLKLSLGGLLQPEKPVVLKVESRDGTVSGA
# Test: Cytochrome panel assay with activity outcomes
# Details: recombinant CYP, pro-luciferin dealkylation, luminescence, p450-cyp3a4; series mostly up to 57.1 µM; activity, negative = inhibition: at the top concentration
# % is set by controls: 0 for no effect and ±100 for the full control effect.
Compound,"activity, negative = inhibition",AC50
CCOc1ccccc1NC(=O)CSc1nnc(-c2cnccn2)n1C,,8.91 µM (active)
Cc1cnc(C(=O)OCC(=O)NC(C)C)cn1,-1.72% [at 2.29 µM],
Cc1nc(C(=O)Nc2ccc(Cl)cc2Cl)nn1-c1cc(OC(C)C)c(Cl)cc1Cl,-10.6%,
CCCn1c(-c2ccccc2)nc2c(=O)n(C)c(=O)[nH]c21,5.61%,
CC(C)CC1CC(=O)OC1(C)C(=O)CSc1nc2ccccc2s1 (stereo not given),,15.8 µM (active)
Cc1cc2c(s1)CCCCC(=O)N2,23.4%,
CCOc1cc(CNc2ccc(OC)cc2)cc(Br)c1OCC(=O)NC(C)(C)C,,15.8 µM (active)
COc1ccc(OC)c2[nH]c(=O)c(CCNC(=O)C3CCCCC3)cc12,,8.91 µM (active)
COc1cc2c(cc1OC)C(C(=O)Nc1ccccn1)C(c1cccnc1)N(C)C2=O (stereo not given),-22% [at 11.4 µM],
COc1cc(C(=O)NCC(c2cccnc2)N2CCN(C)CC2)cc(OC)c1OC (stereo not given),-2.25%,
O=C(c1cc(C(F)(F)F)cc(C(F)(F)F)c1)N1CCC2(CC1)CCN(c1ncccn1)CC2,-9.89%,
O=C(O)[C@@H]1[C@@H]2C[C@@H]3[C@@H](OC(=O)[C@@H]31)[C@H]2Br,-5.69% [at 11.4 µM],
NCCOB(c1ccccc1)c1ccccc1,,12.6 µM (active)
N#Cc1cccc(-c2nc(Nc3ccccc3)c3ccccc3n2)c1,-48.6%,
CN(CC(=O)Nc1ccc(F)c(F)c1)S(=O)(=O)c1cccc2nsnc12,,5.01 µM (active)
CCCCN1C(=O)C(NC(=O)CC(C)C)(C(F)(F)F)C2=C1CC(C)(C)CC2=O (stereo not given),-16% [at 2.29 µM],
Cc1ccc(C)c(/C(=N\N=C(N)N)C2CC2)c1,-27% [at 11.4 µM],
NC(=O)N[C@H]1NC(=O)NC1=O,-8.61% [at 25.6 µM],
O=C(Nc1ccc(-c2csc(-c3ccccc3)n2)cc1)c1ccccc1Cl,13.2%,
O=C1C[C@@H](O)[C@@H](O)[C@@H]2[C@H]3C(=O)N(c4ccc(F)cc4F)C(=O)[C@@H]3CC[C@@H]12,-8.71% [at 11.4 µM],
O=C(O)CCc1ccc(-c2ccc(Cl)cc2)n1CCC(=O)O,-1.68%,
Clc1ccccc1-c1nc(NC2CCNCC2)c2ccccc2n1,-3.64%,
COC(=O)[C@@H]1C[C@H]1[C@@H](NC(C)=O)c1ccccc1,-18.2%,
c1nc(NC2CCNCC2)c2cc(-c3ccc4c(c3)OCO4)ccc2n1,,25.1 µM (active)
CC(C)(C)c1ccc(C(=O)NCc2ccc(Cl)cc2)cc1,-23.4%,

Compound,"activity, negative = inhibition",AC50
CCOCc1cnc(C)nc1NCC(=O)c1c(C)[nH]c2ccccc12,-7.96%,
CC(C)NC1(C(N)=O)CCN(Cc2ccccc2)CC1,-7.69% [at 11.4 µM],
FC(F)(F)c1cc(-c2ccco2)nc(NCCc2ccccc2)n1,0.414% [at 2.29 µM],
NC(=O)CCCC1=NS(=O)(=O)c2ccccc2N1,-25.6%,
O=C(CCCN1C(=O)C2C3C=CC(C3)C2C1=O)N1CCN(c2ccccc2)CC1 (stereo not given),,0.794 µM (active)
Cc1nc(NC(=O)c2ccco2)sc1-c1csc(Nc2ccc(Cl)cc2Cl)n1,,5.01 µM (active)
COc1ccc(CN2CCN(C(=O)CC(C)C)CC2)c(OC)c1OC,-28.6%,
O=C(CSc1nc2ccccc2s1)N1c2ccccc2Sc2ccccc21,,11.2 µM (active)
CS(=O)(=O)Nc1cccc(-c2cc(NCc3cccs3)ncn2)c1,,15.8 µM (active)
CC1(C)c2ssc(=S)c2-c2ccccc2N1C(=O)CSC1=NCCS1,,1.78 µM (active)
Cc1noc(C)c1C(=O)N1CCC2(CC1)CN(c1ncccn1)C2,-3.04%,
CCCC(C(=O)Nc1nccs1)c1ccccc1 (stereo not given),,12.6 µM (active)
COc1ccc(C(=O)NC(=S)NNC(=O)CCc2ccccc2)cc1,,11.2 µM (active)
O=C1Nc2ccccc2C1=Nc1ccc(S(=O)(=O)Nc2nccs2)cc1,-1.93% [at 11.4 µM],
COc1ccc(CCNC(=O)CCCCCN2C(=O)c3ccccc3C2=O)cc1,,6.31 µM (active)
C#CCCCO/N=C1/C[C@@H](O)[C@@H](O)[C@@H]2[C@H]3C(=O)N(c4ccc(F)cc4F)C(=O)[C@@H]3CC[C@H]12,,3.98 µM (active)
Cn1cc(-c2nc3cnc(Oc4ccccc4)nc3n(Cc3cccs3)c2=O)c2ccccc21,-4.55%,
COC(=O)C1=C(C)NC2=C(C(=O)CCC2)C1c1cn(Cc2ccc(Cl)cc2Cl)nc1-c1ccccc1 (stereo not given),,2.51 µM (active)
CC(=O)NCCc1ccc(O)c(O)c1,-7.98%,
CNC(=O)c1nnn(Cc2ccccc2)c1NC(=O)C(F)(F)F,,inactive
CCCS(=O)(=O)N1CCCC(C(=O)NCc2cccnc2)C1 (stereo not given),-7.24% [at 2.29 µM],
COCCn1c(=O)c(-c2cccc(C#N)c2)nc2cnc(Oc3ccc(OC)cc3)nc21,,2.51 µM (active)
COC(=O)Cc1c(C)nc2nc(NCc3ccccc3OC)[nH]n2c1=O,-8.91%,
C[C@@H](NC(=O)/C(C#N)=C/c1ccc(O)c(O)c1)c1ccccc1,,15.8 µM (active)
CCn1nnnc1SCC(=O)c1ccc2c(c1)OCCO2,-31%,
